Laboratory results: ChEMBL document CHEMBL1961873, “Compounds: GSK PKIS; Assays: Nanosyn kinase panel” (2012)

Key:
[1] = molecular target: Tyrosine-protein kinase SYK (Homo sapiens) (UniProt P43405); conditions: at 1 µM
[2] = molecular target: T1, Tyrosine-protein kinase Tec (Homo sapiens) (UniProt P42680); conditions: at 0.1 µM
T1 sequence (whole entry): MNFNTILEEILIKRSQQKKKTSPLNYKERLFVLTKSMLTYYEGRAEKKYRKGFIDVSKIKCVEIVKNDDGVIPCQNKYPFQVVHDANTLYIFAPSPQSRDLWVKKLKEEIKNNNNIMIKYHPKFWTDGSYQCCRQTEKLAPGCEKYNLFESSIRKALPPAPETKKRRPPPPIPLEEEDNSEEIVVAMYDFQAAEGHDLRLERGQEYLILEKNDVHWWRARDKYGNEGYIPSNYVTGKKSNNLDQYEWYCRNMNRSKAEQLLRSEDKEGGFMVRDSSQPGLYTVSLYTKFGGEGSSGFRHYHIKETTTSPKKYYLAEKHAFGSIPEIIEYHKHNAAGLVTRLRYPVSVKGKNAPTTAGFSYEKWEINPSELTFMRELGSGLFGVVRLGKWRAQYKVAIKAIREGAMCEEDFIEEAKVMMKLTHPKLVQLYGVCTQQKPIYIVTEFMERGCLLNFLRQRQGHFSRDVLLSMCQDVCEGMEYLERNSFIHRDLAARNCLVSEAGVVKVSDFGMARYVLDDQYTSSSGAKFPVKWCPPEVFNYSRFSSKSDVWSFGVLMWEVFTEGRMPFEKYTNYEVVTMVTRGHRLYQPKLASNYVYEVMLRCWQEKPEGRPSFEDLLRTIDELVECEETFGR

[3] = molecular target: T1, Tyrosine-protein kinase Tec (Homo sapiens); conditions: at 1 µM
[4] = molecular target: Angiopoietin-1 receptor (Homo sapiens) (UniProt Q02763); conditions: at 0.1 µM
Chain of Angiopoietin-1 receptor (Homo sapiens) (Q02763 whole entry): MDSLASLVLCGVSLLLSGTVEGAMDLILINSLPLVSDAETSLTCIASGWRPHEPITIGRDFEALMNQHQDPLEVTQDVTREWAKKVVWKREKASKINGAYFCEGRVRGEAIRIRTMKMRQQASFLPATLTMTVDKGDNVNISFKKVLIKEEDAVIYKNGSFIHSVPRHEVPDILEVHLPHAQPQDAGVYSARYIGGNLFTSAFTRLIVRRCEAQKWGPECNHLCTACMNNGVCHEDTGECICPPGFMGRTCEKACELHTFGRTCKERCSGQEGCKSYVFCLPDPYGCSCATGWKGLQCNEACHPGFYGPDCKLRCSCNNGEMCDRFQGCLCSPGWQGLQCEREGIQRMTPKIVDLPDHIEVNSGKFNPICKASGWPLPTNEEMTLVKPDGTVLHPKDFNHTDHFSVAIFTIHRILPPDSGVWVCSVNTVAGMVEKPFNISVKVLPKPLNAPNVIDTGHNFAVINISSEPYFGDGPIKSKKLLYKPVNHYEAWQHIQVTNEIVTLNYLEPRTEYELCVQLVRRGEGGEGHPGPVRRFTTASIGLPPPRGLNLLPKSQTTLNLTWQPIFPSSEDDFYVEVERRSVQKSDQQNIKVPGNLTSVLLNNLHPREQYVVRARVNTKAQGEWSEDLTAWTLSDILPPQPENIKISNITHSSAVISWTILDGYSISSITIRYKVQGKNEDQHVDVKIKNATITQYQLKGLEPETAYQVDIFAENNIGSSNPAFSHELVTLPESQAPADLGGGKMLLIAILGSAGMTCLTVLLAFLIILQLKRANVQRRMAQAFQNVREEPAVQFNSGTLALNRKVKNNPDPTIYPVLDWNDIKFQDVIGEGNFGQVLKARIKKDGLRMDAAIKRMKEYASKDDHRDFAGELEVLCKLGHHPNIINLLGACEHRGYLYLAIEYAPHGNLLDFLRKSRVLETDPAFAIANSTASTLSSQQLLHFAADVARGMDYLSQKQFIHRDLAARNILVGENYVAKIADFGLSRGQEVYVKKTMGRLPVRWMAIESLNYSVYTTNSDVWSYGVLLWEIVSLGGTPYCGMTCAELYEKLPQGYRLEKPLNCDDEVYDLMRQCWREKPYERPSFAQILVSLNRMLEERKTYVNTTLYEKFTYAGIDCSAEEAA

[5] = molecular target: Angiopoietin-1 receptor (Homo sapiens) (UniProt Q02763); conditions: at 1 µM
[6] = molecular target: T2, Non-receptor tyrosine-protein kinase TNK1 (Homo sapiens) (UniProt Q13470); conditions: at 0.1 µM
T2 sequence (whole entry): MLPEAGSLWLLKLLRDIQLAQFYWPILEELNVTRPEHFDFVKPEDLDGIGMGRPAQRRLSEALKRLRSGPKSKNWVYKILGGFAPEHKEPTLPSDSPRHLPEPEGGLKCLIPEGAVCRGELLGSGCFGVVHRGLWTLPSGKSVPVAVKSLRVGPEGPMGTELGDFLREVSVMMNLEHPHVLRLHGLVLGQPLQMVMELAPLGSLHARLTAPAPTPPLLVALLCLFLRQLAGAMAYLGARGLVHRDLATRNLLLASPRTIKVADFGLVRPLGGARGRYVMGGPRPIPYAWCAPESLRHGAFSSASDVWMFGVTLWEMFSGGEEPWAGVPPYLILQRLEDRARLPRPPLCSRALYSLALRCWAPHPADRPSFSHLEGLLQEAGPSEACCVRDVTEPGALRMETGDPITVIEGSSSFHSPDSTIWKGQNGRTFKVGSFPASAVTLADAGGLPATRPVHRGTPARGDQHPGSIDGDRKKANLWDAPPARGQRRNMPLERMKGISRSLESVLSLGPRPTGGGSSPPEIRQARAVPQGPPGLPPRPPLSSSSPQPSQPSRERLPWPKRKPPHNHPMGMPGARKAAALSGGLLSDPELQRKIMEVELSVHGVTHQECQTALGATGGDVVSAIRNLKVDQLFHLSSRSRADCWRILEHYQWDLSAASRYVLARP

[7] = molecular target: T2, Non-receptor tyrosine-protein kinase TNK1 (Homo sapiens); conditions: at 1 µM
[8] = molecular target: Activated CDC42 kinase 1 (Homo sapiens) (UniProt Q07912); conditions: at 0.1 µM
Chain of Activated CDC42 kinase 1 (Homo sapiens) (Q07912 whole entry, looked up): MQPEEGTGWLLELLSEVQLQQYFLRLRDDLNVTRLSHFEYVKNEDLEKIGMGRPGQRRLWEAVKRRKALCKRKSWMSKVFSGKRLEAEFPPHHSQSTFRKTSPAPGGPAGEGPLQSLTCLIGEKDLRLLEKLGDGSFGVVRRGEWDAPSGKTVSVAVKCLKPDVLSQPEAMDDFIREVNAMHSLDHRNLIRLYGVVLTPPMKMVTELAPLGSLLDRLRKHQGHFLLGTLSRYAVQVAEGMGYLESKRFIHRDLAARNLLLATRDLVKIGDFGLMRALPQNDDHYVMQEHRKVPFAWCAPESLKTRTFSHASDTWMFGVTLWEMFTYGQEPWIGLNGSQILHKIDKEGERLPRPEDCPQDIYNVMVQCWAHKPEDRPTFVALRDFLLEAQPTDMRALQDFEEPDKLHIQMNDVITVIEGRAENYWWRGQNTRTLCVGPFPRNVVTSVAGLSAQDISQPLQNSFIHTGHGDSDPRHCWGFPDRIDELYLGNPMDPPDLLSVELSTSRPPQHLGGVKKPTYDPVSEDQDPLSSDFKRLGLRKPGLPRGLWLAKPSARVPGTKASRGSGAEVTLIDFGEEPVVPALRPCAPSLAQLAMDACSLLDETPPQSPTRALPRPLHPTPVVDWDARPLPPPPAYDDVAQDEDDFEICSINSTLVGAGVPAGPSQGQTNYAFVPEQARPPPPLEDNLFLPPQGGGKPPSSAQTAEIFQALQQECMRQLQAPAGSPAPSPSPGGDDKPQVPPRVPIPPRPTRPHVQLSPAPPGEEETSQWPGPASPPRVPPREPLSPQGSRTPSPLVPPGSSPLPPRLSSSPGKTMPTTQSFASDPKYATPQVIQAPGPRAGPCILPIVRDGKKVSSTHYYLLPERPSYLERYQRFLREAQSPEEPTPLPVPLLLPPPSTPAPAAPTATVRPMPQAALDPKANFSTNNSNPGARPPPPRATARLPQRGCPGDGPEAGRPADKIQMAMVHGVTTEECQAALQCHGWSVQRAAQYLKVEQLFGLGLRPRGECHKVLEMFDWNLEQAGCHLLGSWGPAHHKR

[9] = molecular target: Activated CDC42 kinase 1 (Homo sapiens) (UniProt Q07912); conditions: at 1 µM
[10] = molecular target: High affinity nerve growth factor receptor (Homo sapiens) (UniProt P04629); conditions: at 0.1 µM;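 note: each value is a mean of replicate percent inhibition readings against TRKA kinase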
Chain of High affinity nerve growth factor receptor (Homo sapiens) (P04629 33-796 limits assumed): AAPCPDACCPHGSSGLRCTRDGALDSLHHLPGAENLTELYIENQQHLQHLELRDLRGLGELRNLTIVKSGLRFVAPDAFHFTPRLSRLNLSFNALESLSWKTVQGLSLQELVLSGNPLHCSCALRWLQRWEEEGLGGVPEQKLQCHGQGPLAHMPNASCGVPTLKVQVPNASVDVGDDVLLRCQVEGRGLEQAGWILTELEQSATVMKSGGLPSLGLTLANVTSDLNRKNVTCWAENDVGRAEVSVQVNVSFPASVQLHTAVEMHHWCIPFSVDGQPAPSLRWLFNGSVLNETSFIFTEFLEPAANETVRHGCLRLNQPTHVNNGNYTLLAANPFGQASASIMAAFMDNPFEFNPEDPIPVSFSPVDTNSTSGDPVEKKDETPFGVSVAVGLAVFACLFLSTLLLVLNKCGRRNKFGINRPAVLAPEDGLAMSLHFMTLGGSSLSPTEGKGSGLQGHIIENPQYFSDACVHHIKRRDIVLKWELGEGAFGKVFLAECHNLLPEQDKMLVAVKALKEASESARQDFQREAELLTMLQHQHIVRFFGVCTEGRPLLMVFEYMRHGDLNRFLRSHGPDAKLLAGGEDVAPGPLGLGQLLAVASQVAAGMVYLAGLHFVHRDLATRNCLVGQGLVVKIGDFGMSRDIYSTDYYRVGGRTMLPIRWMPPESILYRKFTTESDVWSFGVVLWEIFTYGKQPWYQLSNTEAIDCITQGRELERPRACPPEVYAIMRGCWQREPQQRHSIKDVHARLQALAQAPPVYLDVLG

SMILES | inhibition [1] [%] | inhibition [2] [%] | inhibition [3] [%] | inhibition [4] [%] | inhibition [5] [%] | inhibition [6] [%] | inhibition [7] [%] | inhibition [8] [%] | inhibition [9] [%] | inhibition [10] [%]
c1ccc(-c2n[nH]cc2-c2ccnc(-c3ccc(OCCN4CCOCC4)cc3)c2)nc1 | -0.16 | 3.84 | 4.59 | 4.66 | 7.13 | 0.24 | -5.31 | 5.48 | 5.14 | -3.86
CN(C)c1ccc2c(c1)/C(=C/Nc1ccc(S(N)(=O)=O)cc1)C(=O)N2 | 0.31 | 1.4 | 2.35 | 1.03 | 5.59 | 0.71 | 5.7 | 0.14 | 1.79 | 6.93
NC(=O)c1cc(-c2ccncc2)cc(-c2ccccc2)c1N | 1.64 | 18.5 | 58.7 | 3.02 | 6.28 | 1.93 | 6.5 | 1.25 | 7.25 | 1.66
COc1cc2ncn(-c3cc(OCCc4ccccc4)c(C(N)=O)s3)c2cc1OC | -0.89 | 2.52 | 4.4 | 3.5 | 14.9 | 2.85 | 13.5 | 0.78 | 2.21 | 1.42
CN(C)CCCNc1nccc(-c2c(-c3ccc(F)cc3)nn3cc(C(F)(F)F)ccc23)n1 | -0.03 | -0.2 | 1.41 | 5.61 | 9.58 | 1.15 | 0.39 | 0.85 | 1.33 | 4.23
COC(=O)Nc1nc2ccc(Sc3ccc(NC(=O)Nc4cc(C(F)(F)F)ccc4F)cc3)cc2[nH]1 | -0.54 | 3.34 | 5.46 | 21.1 | 70.7 | 2.15 | 25.3 | 0.06 | 1.64 | 62.7
O=C1Nc2ccc(I)cc2C1=Cc1cc(Br)c(O)c(Br)c1 | 1.56 | 7.04 | 3.72 | 4.71 | 5.55 | 22.7 | 84.5 | 0.67 | 3.22 | 2.97
C[C@@H](Oc1cc(-n2cnc3ccc(OCC4CCN(C)CC4)cc32)sc1C(N)=O)c1ccccc1Cl | 2.34 | 6.45 | 6.29 | 4.83 | 19.8 | 7.13 | 26.1 | 3.05 | 19.8 | 1.86
NC(=O)c1ccc(Oc2nccc(-c3c(-c4ccc(F)cc4)ncn3C3CCNCC3)n2)cc1 | 2.71 | 8.39 | 6.14 | 5.16 | 6.4 | 4.4 | 4.01 | 0.55 | 1.67 | 2.53
CCc1ccc(Oc2nccc(-c3c(-c4ccc(F)cc4)ncn3C3CCNCC3)n2)cc1 | 2.45 | 6.67 | 4.84 | 3.66 | 4.41 | 1.24 | 0.88 | 1.41 | 2.2 | 4.16
CN(C)CCOc1ccc(-c2cc(-c3ccc4c(c3)CCC4=NO)c(-c3ccncc3)o2)cc1 | 0.74 | 0.39 | 1.01 | 0.77 | 11.6 | 2.33 | 20.8 | -1.03 | 0.17 | -1.52
CS(=O)(=O)CCNCc1cc(-c2cc3c(Nc4ccc(OCc5cccc(F)c5)c(Cl)c4)ncnc3s2)cs1 | 1.7 | 7.25 | 7 | 8.64 | 10.7 | 1.8 | 6.39 | 1.66 | 5.79 | 2.34
COc1ccc2cc(-c3c(-c4ccncc4)nc(-c4ccc(S(C)(=O)=O)cc4C)n3C)ccc2c1 | 0.26 | 4.38 | 5.26 | 75 | 78.7 | 4.94 | 29.3 | 0.74 | 3.77 | 3.75
CS(=O)(=O)CCNCc1ccc(-c2ccc3ncnc(Nc4ccc(OCc5ccccc5)c(Br)c4)c3c2)o1 | -5.01 | -2.31 | 1.49 | 0.77 | 4.68 | 0.59 | 14.6 | -0.17 | 1.61 | 1.4
Fc1ccc(-c2ncn(C3CCNCC3)c2-c2ccnc(Oc3ccc4c(c3)OCO4)n2)cc1 | -5.42 | 2.04 | 5.37 | 7.45 | 12.3 | 3.93 | 7.31 | 1.16 | 1.77 | 1.21
NC(=O)Cc1ccccc1Oc1nccc(-c2c(-c3ccc(F)cc3)ncn2C2CCNCC2)n1 | -0.38 | 4.14 | 4.45 | 3.62 | 4.3 | -0.61 | -3.16 | 1.43 | 2.74 | -0.18
O=C(Nc1ccc(Oc2ccc3[nH]c(NC(=O)c4ccccc4)nc3c2)cc1)Nc1cc(C(F)(F)F)ccc1F | -0.11 | 4.86 | 8.67 | 9.81 | 60.5 | 4.53 | 40 | 0.59 | 4.59 | 5.99
